Holding throughout (assay type): functional
Experiment [1] addresses Solute carrier family 2, facilitated glucose transporter member 1 (Homo sapiens) (UniProt P11166). The experiment is described as follows: ST_JUDE_LEISH: Cytotoxicity at 2uM final concentration against transgenic Leishmania Mexicana promastigotes LmGLUT1 that are glucose transport deficient and complemented with the human glucose transporter GLUT1. Activity is measured by DNA content using SYBR green in vitro.

Experiment [2] concerns the target Hexose transporter 1 (Plasmodium falciparum) (UniProt O97467). The experiment is described as follows: ST_JUDE_LEISH: Cytotoxicity at 2uM final concentration against transgenic Leishmania Mexicana promastigotes LmPfHT that are glucose transport deficient and complemented with the Plasmodium falciparum hexose transporter. Activity is measured by DNA content using SYBR green in vitro.

In experiment [3] the target is Glucose transporter (Leishmania mexicana) (UniProt O61059). The experiment is described as follows: ST_JUDE_LEISH: Cytotoxicity at 2uM final concentration against transgenic Leishmania Mexicana promastigotes LmGT2 that are glucose transport deficient and complemented with the L. Mexicana glucose transporter 2. Activity is measured by DNA content using SYBR green in vitro.

Sequence of Solute carrier family 2, facilitated glucose transporter member 1 (Homo sapiens) (P11166 whole entry): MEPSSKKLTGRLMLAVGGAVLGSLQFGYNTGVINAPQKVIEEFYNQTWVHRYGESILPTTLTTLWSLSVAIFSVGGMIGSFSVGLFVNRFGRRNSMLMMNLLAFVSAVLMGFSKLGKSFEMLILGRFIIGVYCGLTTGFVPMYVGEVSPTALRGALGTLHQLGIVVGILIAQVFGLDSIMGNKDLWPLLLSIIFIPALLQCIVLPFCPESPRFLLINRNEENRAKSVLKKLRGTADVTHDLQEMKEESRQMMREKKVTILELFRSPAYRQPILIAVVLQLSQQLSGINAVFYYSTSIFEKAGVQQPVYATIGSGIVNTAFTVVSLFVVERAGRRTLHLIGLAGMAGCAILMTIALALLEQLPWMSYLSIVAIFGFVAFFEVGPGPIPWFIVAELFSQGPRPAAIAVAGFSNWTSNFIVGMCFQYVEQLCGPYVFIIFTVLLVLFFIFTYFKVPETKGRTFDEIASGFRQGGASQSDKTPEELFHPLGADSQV

For `Cc1nc2nc(N)nc(N)c2c(C)c1Cc1cccc(F)c1`, the inhibition (usually the change of the read-out against control, counted positive when it falls) in experiment [1] was 2.65%; in experiment [2], 1.14%; in experiment [3] it was 0.65%.

`CN(C)C(=O)c1cc(CNCc2ccccc2)ccc1-c1cccc(CNCc2ccc(-c3ccccc3)cc2)c1`: the inhibition in experiment [1] worked out at 0.97%; in experiment [2], 3.85%; in experiment [3], 3.02%.

As to `Cc1nc(C)c(-c2ccc(Oc3ccc(OC(F)(F)F)cc3)cc2)c(OC(=O)c2ccc(CN(C)C)cc2)c1Cl`, the inhibition came out at 10.9% in experiment [1], 8.12% in experiment [2] and 8.96% in experiment [3].

In the case of `CN1CCN(c2ccc(Nc3ccnc4ccc(-c5ccccc5)cc34)cc2)CC1`, the inhibition in experiment [1] is 1.32%; in experiment [2], 1.83%; in experiment [3], -1.67%.

On to `O=C(NCc1ccccc1)c1ccc(C(=O)NCC2CNCCO2)cc1` (stereo unspecified), for which the inhibition came out at 5.08% in experiment [1], 6.24% in experiment [2] and 9.54% in experiment [3].

In the case of `Cc1ccc(C2CCN(CCCCNC(=O)c3ccc(-c4ccc(C#N)cc4)cc3)CC2)c(O)c1`, the inhibition turned out to be 7.24% in experiment [1], 7.29% in experiment [2] and 7.94% in experiment [3].

In the case of `Nc1c2c(nc3ccc(NC(=O)Cc4ccccc4)cc13)CCCC2`, the inhibition worked out at 4.09% in experiment [1], 5.7% in experiment [2] and 6.71% in experiment [3].

On to `COc1cc(NCCCNCc2cn(S(=O)(=O)c3ccccc3)c3ccccc23)nc2ccccc12`, for which the figures for the inhibition in experiment [1], in experiment [2] and in experiment [3] were 3.92%, 4.04% and 3.17%, respectively.

Consider `O=C(CC1SC(N2N=C(c3cccs3)CC2c2ccccc2)=NC1=O)Nc1ccccc1F` (stereo unspecified), for which the inhibition in experiment [1] amounted to 14.2%; in experiment [2] it was 11.5%; in experiment [3], 3.51%.

Regarding `COc1ccc(Oc2ccc(-c3c(C)[nH]c(C)c(Cl)c3=O)cc2)cc1`, the inhibition in experiment [1] is 2.75%; in experiment [2], 3.46%; in experiment [3], 2.72%.

On to `CC(C)[C@H](NC(=O)c1ccc(O)c(-c2cccc(C(F)(F)F)c2)c1)C(=O)NCCN1CCCCC1`, for which the inhibition in experiment [1] was -0.28%; in experiment [2], -0.52%; in experiment [3] it was 0.62%.

For `O=C(NCCc1ccc(O)cc1)n1c2ccccc2c2ccccc21`, the inhibition in experiment [1] was 2.7%; in experiment [2] it was 4.05%; in experiment [3], 1.38%.

The values are drawn from ChEMBL document CHEMBL3433997, “St. Jude Leishmania screening dataset” (2016).
